Source: the supplement of paper PMC5662767
Counter-ions that a name gives are not always drawn.
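Further: flow cytometry read-out as median GFP intensity of gated cells, compounds added 30 min before Hh-conditioned or mock medium, mock-treated cells serving as unstimulated baseline.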

Each molecule was assayed on Drosophila S2 cl14 SmoIP sensor cells (assay: normalized SmoIP GFP fluorescence (untreated unstimulated = 0%, untreated Hh-stimulated = 100%); higher = more Smo activation sensor fluorescence). Conditions: stimulation: Hh conditioned medium (+Hh); compound concentration: 2 uM; 24 h.
With `OC(CN1CCN(c2cccc(Cl)c2)CC1)C(c1ccccc1)c1ccccc1` (stereo not drawn) the “normalized SmoIP GFP fluorescence” value was 109%.
`COc1cc2nccc(Oc3ccc(NC(=O)NC4CC4)c(Cl)c3)c2cc1C(N)=O` was tested, and the “normalized SmoIP GFP fluorescence” value was 99.3%.
`CC(=O)[C@H]1CC[C@H]2[C@@H]3CC=C4C[C@@H](O)CC[C@]4(C)[C@H]3CC[C@]12C` [pregnenolone] was tested, and the “normalized SmoIP GFP fluorescence” value was 116%.
For `C#Cc1cccc(Nc2ncnc3cc4c(cc23)OCCOCCOCCO4)c1` [icotinib], the “normalized SmoIP GFP fluorescence” value was 93.3%.
In the case of `Cn1cnc2c(F)c(Nc3ccc(Br)cc3Cl)c(C(=O)NOCCO)cc21`, the “normalized SmoIP GFP fluorescence” value is reported as 126%.
`C[C@@]1(C(=O)Nc2ccc(F)nc2)CCCN1c1nc(Nc2cc(C3CC3)n[nH]2)c2cccn2n1` was tested, and the “normalized SmoIP GFP fluorescence” value was 230%.
In the case of `CCCCNC(=O)NS(=O)(=O)c1ccc(C)cc1` [tolbutamide], the “normalized SmoIP GFP fluorescence” value is reported as 108%.
For `CN[C@@H](C)C(=O)N[C@H](C(=O)N1CCC[C@H]1C(=O)Nc1snnc1-c1ccccc1)C1CCCCC1`, the “normalized SmoIP GFP fluorescence” value was 85.6%.
`COc1cccc(Nc2c(C(N)=O)cnc3c(C)cc(S(=O)(=O)c4cccc(C(=O)N(C)C)c4)cc23)c1` was tested, and the “normalized SmoIP GFP fluorescence” value was 111%.
For `CCN(CC)C(=O)/C(C#N)=C/c1cc(O)c(O)c([N+](=O)[O-])c1` [entacapone], the “normalized SmoIP GFP fluorescence” value was 106%.
For `OC[C@@H](O)CN1CCN(c2ccccc2)CC1` [levodropropizine], the “normalized SmoIP GFP fluorescence” value was 94.5%.
`O=C(Nc1cccc(Cl)c1)Nc1ncc(CCNc2ncnc3ccsc23)s1` was tested, and the “normalized SmoIP GFP fluorescence” value was 127%.
In the case of `CN1CCN(CCCN2c3ccccc3Sc3ccc(C(F)(F)F)cc32)CC1` [trifluoperazine-dihydrochloride], the “normalized SmoIP GFP fluorescence” value is reported as 108%.
`C#Cc1cccc(Nc2ncnc3cc(OC)c(OCCCCCCC(=O)NO)cc23)c1` was tested, and the “normalized SmoIP GFP fluorescence” value was 128%.
`C=CC(=O)Nc1ccc2ncnc(Nc3ccc(OCc4cccc(F)c4)c(Cl)c3)c2c1` was tested, and the “normalized SmoIP GFP fluorescence” value was 99.1%.
For `CNCCCC12CCC(c3ccccc31)c1ccccc12` [Maprotiline-hydrochloride], the “normalized SmoIP GFP fluorescence” value was 123%.
In the case of `Cc1ccc(NC(=O)c2ccc(CN3CCN(C)CC3)cc2)cc1Nc1nc(-c2cccnc2)cs1` [Masitinib-(AB1010)], the “normalized SmoIP GFP fluorescence” value is reported as 113%.
In the case of `CCCCOc1cc(C(=O)NCCN(CC)CC)c2ccccc2n1` [dibucaine-cinchocaine-hcl], the “normalized SmoIP GFP fluorescence” value is reported as 113%.
For `CCOC(=O)c1ccc(N2NC(=O)C(=Cc3ccc([N+](=O)[O-])o3)C2=O)cc1`, the “normalized SmoIP GFP fluorescence” value was 119%.
With `CN1CC(=O)N2[C@H](c3ccc4c(c3)OCO4)c3[nH]c4ccccc4c3C[C@@H]2C1=O` [Tadalafil(Cialis)] the “normalized SmoIP GFP fluorescence” value was 94.8%.
`CCC[C@H](NC(=O)[C@@H]1[C@H]2CCC[C@H]2CN1C(=O)[C@@H](NC(=O)[C@@H](NC(=O)c1cnccn1)C1CCCCC1)C(C)(C)C)C(=O)C(=O)NC1CC1` [Telaprevir(VX-950)] was tested, and the “normalized SmoIP GFP fluorescence” value was 120%.
For `Cn1cc(CNCC2CCN(c3ncc(C(=O)NO)cn3)CC2)c2ccccc21`, the “normalized SmoIP GFP fluorescence” value was 268%.
For `COc1ccccc1N1CCN(CCCNc2cc(=O)n(C)c(=O)n2C)CC1` [urapidil-hydrochloride], the “normalized SmoIP GFP fluorescence” value was 110%.
With `C/C(=C\C(=O)Nc1ccccc1C(=O)O)c1ccc2ccccc2c1` the “normalized SmoIP GFP fluorescence” value was 109%.
In the case of `Cc1cc(/C=C/C#N)cc(C)c1Nc1ccnc(Nc2ccc(C#N)cc2)n1` [rilpivirine], the “normalized SmoIP GFP fluorescence” value is reported as 110%.
In the case of `CNC(=O)c1ccc(N2C(=S)N(c3cnc(C#N)c(C(F)(F)F)c3)C(=O)C23CCC3)cc1F`, the “normalized SmoIP GFP fluorescence” value is reported as 105%.
In the case of `NC(=O)c1ncn([C@@H]2O[C@H](CO)[C@@H](O)[C@H]2O)c1N` [Acadesine], the “normalized SmoIP GFP fluorescence” value is reported as 127%.
With `Cc1ccc(NC(=O)c2cccc(N(C)C)c2)cc1NC(=O)c1ccc(O)cc1` the “normalized SmoIP GFP fluorescence” value was 120%.
With `COc1cc(Nc2c(C#N)cnc3cc(OCCCN4CCN(C)CC4)c(OC)cc23)c(Cl)cc1Cl` [Bosutinib] the “normalized SmoIP GFP fluorescence” value was 143%.
With `CCN(CC)CCOc1ccc(/C(=C(\Cl)c2ccccc2)c2ccccc2)cc1` [Clomifene-citrate-Serophene] the “normalized SmoIP GFP fluorescence” value was 139%.
In the case of `OCCn1cc(-c2ccc3c(c2)CC/C3=N\O)c(-c2ccncc2)n1`, the “normalized SmoIP GFP fluorescence” value is reported as 97.5%.
`Cc1cc(Nc2cc(N3CCN(C)CC3)nc(/C=C/c3ccccc3)n2)n[nH]1` was tested, and the “normalized SmoIP GFP fluorescence” value was 136%.
For `CCOc1ccc(NC(C)=O)cc1` [phenacetin], the “normalized SmoIP GFP fluorescence” value was 131%.
In the case of `CC(C)(C)c1cc(NC(=O)Nc2ccc(-c3cn4c(n3)sc3cc(OCCN5CCOCC5)ccc34)cc2)no1`, the “normalized SmoIP GFP fluorescence” value is reported as 110%.
In the case of `Nc1cccc2c1C(=O)N(C1CCC(=O)NC1=O)C2=O` (stereo not drawn) [Pomalidomide(CC-4047)], the “normalized SmoIP GFP fluorescence” value is reported as 103%.
`O=C(NCc1ccccc1)c1csc(Nc2ccncn2)n1` [Thiazovivin] was tested, and the “normalized SmoIP GFP fluorescence” value was 72.7%.
In the case of `NC(=O)C(c1ccccc1)(c1ccccc1)[C@@H]1CCN(CCc2ccc3c(c2)CCO3)C1` [darifenacin-hydrobromide], the “normalized SmoIP GFP fluorescence” value is reported as 116%.
With `Cc1ccc(C(=O)NCCCCCC(=O)Nc2ccccc2N)cc1` [rg2833-rgfp109] the “normalized SmoIP GFP fluorescence” value was 101%.
With `Nc1ccn([C@H]2CC[C@@H](CO)O2)c(=O)n1` [Zalcitabine] the “normalized SmoIP GFP fluorescence” value was 114%.

Same assay, conditions: stimulation: mock conditioned medium (-Hh); compound concentration: 2 uM; 24 h
In the case of `OC(CN1CCN(c2cccc(Cl)c2)CC1)C(c1ccccc1)c1ccccc1` (stereo not drawn), the “normalized SmoIP GFP fluorescence” value is reported as -4.89%.
`COc1cc2nccc(Oc3ccc(NC(=O)NC4CC4)c(Cl)c3)c2cc1C(N)=O` was tested, and the “normalized SmoIP GFP fluorescence” value was 7.92%.
For `CC(=O)[C@H]1CC[C@H]2[C@@H]3CC=C4C[C@@H](O)CC[C@]4(C)[C@H]3CC[C@]12C` [pregnenolone], the “normalized SmoIP GFP fluorescence” value was 8.09%.
In the case of `C#Cc1cccc(Nc2ncnc3cc4c(cc23)OCCOCCOCCO4)c1` [icotinib], the “normalized SmoIP GFP fluorescence” value is reported as -1.63%.
In the case of `Cn1cnc2c(F)c(Nc3ccc(Br)cc3Cl)c(C(=O)NOCCO)cc21`, the “normalized SmoIP GFP fluorescence” value is reported as 42.9%.
With `C[C@@]1(C(=O)Nc2ccc(F)nc2)CCCN1c1nc(Nc2cc(C3CC3)n[nH]2)c2cccn2n1` the “normalized SmoIP GFP fluorescence” value was 60.9%.
With `CCCCNC(=O)NS(=O)(=O)c1ccc(C)cc1` [tolbutamide] the “normalized SmoIP GFP fluorescence” value was -16.8%.
For `CN[C@@H](C)C(=O)N[C@H](C(=O)N1CCC[C@H]1C(=O)Nc1snnc1-c1ccccc1)C1CCCCC1`, the “normalized SmoIP GFP fluorescence” value was 4.68%.
`COc1cccc(Nc2c(C(N)=O)cnc3c(C)cc(S(=O)(=O)c4cccc(C(=O)N(C)C)c4)cc23)c1` was tested, and the “normalized SmoIP GFP fluorescence” value was -16.1%.
For `CCN(CC)C(=O)/C(C#N)=C/c1cc(O)c(O)c([N+](=O)[O-])c1` [entacapone], the “normalized SmoIP GFP fluorescence” value was -3.05%.
For `OC[C@@H](O)CN1CCN(c2ccccc2)CC1` [levodropropizine], the “normalized SmoIP GFP fluorescence” value was -2.93%.
For `O=C(Nc1cccc(Cl)c1)Nc1ncc(CCNc2ncnc3ccsc23)s1`, the “normalized SmoIP GFP fluorescence” value was 11%.
In the case of `CN1CCN(CCCN2c3ccccc3Sc3ccc(C(F)(F)F)cc32)CC1` [trifluoperazine-dihydrochloride], the “normalized SmoIP GFP fluorescence” value is reported as 4%.
`C#Cc1cccc(Nc2ncnc3cc(OC)c(OCCCCCCC(=O)NO)cc23)c1` was tested, and the “normalized SmoIP GFP fluorescence” value was 29.7%.
With `C=CC(=O)Nc1ccc2ncnc(Nc3ccc(OCc4cccc(F)c4)c(Cl)c3)c2c1` the “normalized SmoIP GFP fluorescence” value was -15.8%.
In the case of `CNCCCC12CCC(c3ccccc31)c1ccccc12` [Maprotiline-hydrochloride], the “normalized SmoIP GFP fluorescence” value is reported as -0.116%.
With `Cc1ccc(NC(=O)c2ccc(CN3CCN(C)CC3)cc2)cc1Nc1nc(-c2cccnc2)cs1` [Masitinib-(AB1010)] the “normalized SmoIP GFP fluorescence” value was 20.6%.
`CCCCOc1cc(C(=O)NCCN(CC)CC)c2ccccc2n1` [dibucaine-cinchocaine-hcl] was tested, and the “normalized SmoIP GFP fluorescence” value was 0.361%.
In the case of `CCOC(=O)c1ccc(N2NC(=O)C(=Cc3ccc([N+](=O)[O-])o3)C2=O)cc1`, the “normalized SmoIP GFP fluorescence” value is reported as 8.94%.
For `CN1CC(=O)N2[C@H](c3ccc4c(c3)OCO4)c3[nH]c4ccccc4c3C[C@@H]2C1=O` [Tadalafil(Cialis)], the “normalized SmoIP GFP fluorescence” value was -0.265%.
In the case of `CCC[C@H](NC(=O)[C@@H]1[C@H]2CCC[C@H]2CN1C(=O)[C@@H](NC(=O)[C@@H](NC(=O)c1cnccn1)C1CCCCC1)C(C)(C)C)C(=O)C(=O)NC1CC1` [Telaprevir(VX-950)], the “normalized SmoIP GFP fluorescence” value is reported as 1.03%.
In the case of `Cn1cc(CNCC2CCN(c3ncc(C(=O)NO)cn3)CC2)c2ccccc21`, the “normalized SmoIP GFP fluorescence” value is reported as 60.6%.
`COc1ccccc1N1CCN(CCCNc2cc(=O)n(C)c(=O)n2C)CC1` [urapidil-hydrochloride] was tested, and the “normalized SmoIP GFP fluorescence” value was -7.96%.
In the case of `C/C(=C\C(=O)Nc1ccccc1C(=O)O)c1ccc2ccccc2c1`, the “normalized SmoIP GFP fluorescence” value is reported as -2.42%.
For `Cc1cc(/C=C/C#N)cc(C)c1Nc1ccnc(Nc2ccc(C#N)cc2)n1` [rilpivirine], the “normalized SmoIP GFP fluorescence” value was -0.151%.
In the case of `CNC(=O)c1ccc(N2C(=S)N(c3cnc(C#N)c(C(F)(F)F)c3)C(=O)C23CCC3)cc1F`, the “normalized SmoIP GFP fluorescence” value is reported as -0.0369%.
In the case of `NC(=O)c1ncn([C@@H]2O[C@H](CO)[C@@H](O)[C@H]2O)c1N` [Acadesine], the “normalized SmoIP GFP fluorescence” value is reported as -15.4%.
With `Cc1ccc(NC(=O)c2cccc(N(C)C)c2)cc1NC(=O)c1ccc(O)cc1` the “normalized SmoIP GFP fluorescence” value was -14.7%.
In the case of `COc1cc(Nc2c(C#N)cnc3cc(OCCCN4CCN(C)CC4)c(OC)cc23)c(Cl)cc1Cl` [Bosutinib], the “normalized SmoIP GFP fluorescence” value is reported as 9.08%.
In the case of `CCN(CC)CCOc1ccc(/C(=C(\Cl)c2ccccc2)c2ccccc2)cc1` [Clomifene-citrate-Serophene], the “normalized SmoIP GFP fluorescence” value is reported as -11.6%.
In the case of `OCCn1cc(-c2ccc3c(c2)CC/C3=N\O)c(-c2ccncc2)n1`, the “normalized SmoIP GFP fluorescence” value is reported as 0.274%.
With `Cc1cc(Nc2cc(N3CCN(C)CC3)nc(/C=C/c3ccccc3)n2)n[nH]1` the “normalized SmoIP GFP fluorescence” value was 23.8%.
In the case of `CCOc1ccc(NC(C)=O)cc1` [phenacetin], the “normalized SmoIP GFP fluorescence” value is reported as 9.08%.
In the case of `CC(C)(C)c1cc(NC(=O)Nc2ccc(-c3cn4c(n3)sc3cc(OCCN5CCOCC5)ccc34)cc2)no1`, the “normalized SmoIP GFP fluorescence” value is reported as 8.79%.
For `Nc1cccc2c1C(=O)N(C1CCC(=O)NC1=O)C2=O` (stereo not drawn) [Pomalidomide(CC-4047)], the “normalized SmoIP GFP fluorescence” value was 10.4%.
For `O=C(NCc1ccccc1)c1csc(Nc2ccncn2)n1` [Thiazovivin], the “normalized SmoIP GFP fluorescence” value was -11.6%.
For `NC(=O)C(c1ccccc1)(c1ccccc1)[C@@H]1CCN(CCc2ccc3c(c2)CCO3)C1` [darifenacin-hydrobromide], the “normalized SmoIP GFP fluorescence” value was 0.0767%.
In the case of `Cc1ccc(C(=O)NCCCCCC(=O)Nc2ccccc2N)cc1` [rg2833-rgfp109], the “normalized SmoIP GFP fluorescence” value is reported as -3.05%.
With `Nc1ccn([C@H]2CC[C@@H](CO)O2)c(=O)n1` [Zalcitabine] the “normalized SmoIP GFP fluorescence” value was -12.4%.
